15-hLO inh = qHTS Assay for Inhibitors of 15-hLO (15-human lipoxygenase). Polyunsaturated fatty acid lipoxygenase ALOX15 (Homo sapiens), P16050. purified 15hLO-1, xylenol orange hydroperoxide absorbance. Potency, µM (titrated, usually from 57.1 µM), without a hit: top-dose activity change, negative = inhibition, actives largely listed as inhibitors. 1.4% of 74,000 active. AID 887, 2007; note: % is set by controls: 0 for no effect and ±100 for the full control effect; nearly all actives have a fitted effect of over 55% in size
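Readout: Fe(III)-xylenol orange absorbance, 573-to-405 nm ratio as reaction progress. Enzyme 40 nM purified human 15hLO-1, substrate 50 uM arachidonic acid, 6 min RT after 15 min compound preincubation; Hepes pH 7.5 buffer with Triton X-100.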
CRE Fsk mod = Cell signaling CRE-BLA (Fsk stim) | AID 662, 2007 | 2.5% of 71,000 active | Potency, µM (series often up to 38.2 µM), without a hit: at the highest dose activity change, negative = inhibition, hits mostly activators | CHO CRE-bla reporter (cAMP response element driving beta-lactamase), forskolin EC10, beta-lactamase ratio; active = well fitted activation curve with a large enough effect in the signal ratio, with a control signal flat, not every such curve was filed as active; inconclusive = small, poorly fitted or top-dose-only effect, or effect the other way, or a change in a side signal; the % refers to the signal ratio; note: % of control where 0% means no effect
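Beta-lactamase reporter under a cAMP responsive element in CHO cells; compounds tested in titration series against EC10 NKH 477, 3 h at 37 °C. Read-out: CCF4 FRET ratio 460nm/530nm (excitation 405nm) giving %Activity, fitted to AC50.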
15-hLO-2 inh = qHTS Assay for Inhibitors of 15-hLO-2 (15-human lipoxygenase 2). Polyunsaturated fatty acid lipoxygenase ALOX15B (Homo sapiens), O15296. purified 15hLO-2, xylenol orange hydroperoxide absorbance. Potency, µM (doses to about 57.1 µM), inactives show top-dose activity change, negative = inhibition, hits mostly inhibitors. 0.56% of 110,000 active. AID 881, 2007; note: % is set by controls: 0 for no effect and ±100 for the full control effect; nearly all actives have a fitted effect of over 60% in size
Target sequence (O15296 whole entry, looked up): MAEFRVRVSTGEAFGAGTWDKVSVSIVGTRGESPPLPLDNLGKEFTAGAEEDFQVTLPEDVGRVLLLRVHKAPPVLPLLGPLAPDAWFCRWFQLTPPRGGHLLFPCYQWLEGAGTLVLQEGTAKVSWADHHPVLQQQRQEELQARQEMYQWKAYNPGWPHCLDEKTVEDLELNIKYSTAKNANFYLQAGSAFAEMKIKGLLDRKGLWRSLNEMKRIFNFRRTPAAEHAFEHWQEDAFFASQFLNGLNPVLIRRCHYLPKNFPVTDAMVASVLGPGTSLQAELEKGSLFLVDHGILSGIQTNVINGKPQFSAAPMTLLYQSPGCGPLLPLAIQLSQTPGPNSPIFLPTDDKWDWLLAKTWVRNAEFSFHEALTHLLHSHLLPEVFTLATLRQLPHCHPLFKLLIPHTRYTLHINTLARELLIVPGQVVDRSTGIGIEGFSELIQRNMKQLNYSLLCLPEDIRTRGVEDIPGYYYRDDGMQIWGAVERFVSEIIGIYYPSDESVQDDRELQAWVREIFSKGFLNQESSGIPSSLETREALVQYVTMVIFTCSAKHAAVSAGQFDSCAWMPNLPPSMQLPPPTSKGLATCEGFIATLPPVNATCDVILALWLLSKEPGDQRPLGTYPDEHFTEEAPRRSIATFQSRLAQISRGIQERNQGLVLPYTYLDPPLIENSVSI
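Purified human 15hLO-2 (50 nM final) preincubated with compounds 15 min at room temperature in 25 mM Hepes pH 7.5, 0.01% Triton X-100, then 45 uM arachidonic acid added for 90 min; hydroperoxide detected via ferrous/xylenol orange, 573/405 nm absorbance ratio.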
ERK AVP inh = qHTS Assay for Inhibitors of the ERK Signaling Pathway using a Homogeneous Screening Assay. Potency, µM (doses to about 57.5 µM), without a hit: top-dose activity, negative = inhibition, most hits filed as inhibitors. AID 995, 2007. 0.99% of 72,000 active. HEK293-V1b, vasopressin-stimulated pERK AlphaScreen; note: % is set by controls: 0 for no effect and ±100 for the full control effect; nearly all actives have a fitted effect of over 55% in size
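Phosphorylated ERK1/2 detected via AlphaScreen bead proximity in lysates of V1b-expressing HEK293 cells given 25 nM vasopressin for 5 min after 30 min compound exposure (37 °C). AC50 from Hill equation; basal DMSO 0%, vasopressin 100%.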
An asterisk follows results filed as active; ? = inconclusive; . = no result shown; [ ] = dose if it differs, or a comment. Compounds with a hit are over-represented: about 3.2% of the library has one in this group of screens. Unless noted, calls come from the whole dose curve; as a rule, active = well fitted inhibition curve with a large enough effect; inconclusive = small, poorly fitted or top-dose-only effect; inactive = no such curve, though single readings can be large or run the other way. Potency is the fitted concentration of half-maximal effect.

SMILES | 15-hLO inh | CRE Fsk mod | 15-hLO-2 inh | ERK AVP inh
CCCCCCC1Cc2cc(OC)c(OC)cc2C(C(C(=O)OCC)C(=O)OCC)O1 (configuration not stated) | -1%[11.4 µM] | . | . | 36%[11.5 µM]
Cc1nc(SCC(=O)NCCc2ccccc2)c2oc3ccccc3c2n1 | . | . | 0% | .
CCOC(=O)N1CCC(=C2c3ccc(Cl)cc3CCc3cccnc32)CC1 | ? | ? | 35% | 20µM*
CCOc1ccccc1Nc1nc2ccccc2n2cnnc12 | 13% | ? | . | -6%
CN(Cc1ccccc1)c1nc2c(c(=O)[nH]c(=O)n2C)n1CCOc1ccccc1 | ? | 5µM* | -19% | 13µM*
Cc1ccc(NCc2nc3ccccc3n2C)cc1 | 16µM* | ? | 43% | -26%
CN(C)c1ncc2nc(CCc3ccccc3)c(=O)n(Cc3ccc(F)cc3)c2n1 | -14% | ? | -1% | 35%
CCCn1c(C)nc2c(NCCCN(C)C)nc(C)nc21 | 7% | 2% | 1% | 5%
O=C(Nc1ccc(Cl)cc1C(=O)Nc1ccccn1)c1ccco1 | 0.16µM* | ? | 1% | -22%
COCCn1c(=O)c(-c2cccs2)nc2cnc(N3CCOCC3)nc21 | -1% | 2µM* | -8% | 19%
COc1ccc(Br)cc1C1NC(=O)c2c(sc3c2CCN(C)C3)N1 (configuration not stated) | ? | 13µM* | 16% | -3%
O=c1c(-c2cc(F)cc(F)c2)nc2cnc(N3CCOCC3)nc2n1C[C@H]1CCCO1 | 5% | ? | -10% | -27%
Cc1ccc(-c2nn(C)c(=O)c3ccccc23)cc1S(=O)(=O)N1CCOCC1 | 6% | 3.2µM* | . | ?
O=C1NC(c2ccco2)Nc2sc3c(c21)CCN(Cc1ccccc1)C3 (configuration not stated) | ? | 3.2µM* | 29% | -8%
O[C@@H]([C@H](O)[C@@H](O)CBr)[C@@H](O)CBr | -7% | -5% | -2% | 13%
O=C(O)c1ccccc1[N+](=O)[O-] | -2% | -3% | -11% | 9%
O=C(C1=C(O)C(=O)N(Cc2ccco2)C1c1cccnc1)c1cc2ccccc2o1 (configuration not stated) | 16µM* | ? | -7% | ?
COC(=O)c1ccc(CSc2nc3ccccc3c(=O)n2-c2ccc(OC)c(OC)c2)o1 | -16% | 13µM* | -9% | 13%
CCOC(=O)CC(=O)CSc1ccc2nnc(-c3cccc(F)c3)n2n1 | -1% | ? | -21% | 5%
O=C1N=C(c2ccccc2)S/C1=C\c1cccs1 | . | . | 10µM* | .
CC(C)(C)c1ccc(CN2CCN([C@H](c3ccccc3)c3ccc(Cl)cc3)CC2)cc1 | 10%[11.4 µM] | 1%[7.6 µM] | 16%[11.4 µM] | 5%[11.5 µM]
CCn1c(C)nc2cc(S(=O)(=O)N3CCCCC3)ccc21 | 15% | 3% | 4% | -14%
Cc1nc2ccccc2c2oc(C(=O)NC3CC3)cc12 | 2% | 7.9µM* | 3% | ?
CCOc1ccccc1C(=O)Nc1nccs1 | 7.9µM* | ? | 2% | ?
COCCn1c(SCc2ccc(C(=O)OC)o2)nc2ccccc2c1=O | -9% | 13µM* | -2% | ?
SMILES | 15-hLO inh | CRE Fsk mod | 15-hLO-2 inh | ERK AVP inh
Cc1cc(Nc2ccc(C(C)C)cc2)n2ncnc2n1 | 6% | ? | . | -25%
CC1=CC(C)(C)Nc2ccc(OC(=O)CN3C(=O)c4cccc5cccc(c45)C3=O)cc21 | . | . | 13µM* | .
CCNc1ncc2nc(-c3cccc(C#N)c3)c(=O)n(C)c2n1 | -15% | 2µM* | 4% | -10%
C[N@@+]1(CC[N@@+]2(C)CCC[C@H]2c2cccnc2)CCC[C@@H]1c1cccnc1 | 132%[11.4 µM] | -2%[7.6 µM] | 17%[11.4 µM] | -4%[11.5 µM]
COc1cc(OC)c(C2CC(=O)N3CN(c4ccccc4C)CSC3=C2C#N)cc1OC (configuration not stated) | ? | 14% | ? | -19%
O=C1CCCC2=C1C(c1ccco1)Nc1ccc(C(=O)c3ccccc3)cc1N2 (configuration not stated) | 2.5µM* | ? | -9% | ?
c1ccc(-n2c(SCc3nc(-c4cccs4)no3)nnc2-c2ccco2)cc1 | -8% | 5µM* | -28% | -22%
Cc1nnc(SCC(=O)Nc2sccc2C(N)=O)n1Cc1ccccc1 | 12% | ? | 1% | 14%
CN(C)c1ncc2nc(-c3cccs3)c(=O)n(CCc3ccccc3)c2n1 | 2% | ? | 8% | 4%
COc1ccc(N2CC(C(=O)Nc3ccccc3C(=O)NCc3ccco3)CC2=O)cc1 (configuration not stated) | 11% | -9% | -4% | 17%
COc1ccc(-c2nc3cnc(N(C)C)nc3n(CCC#N)c2=O)cc1 | -4% | 0.4µM* | 8% | -14%
Cc1cnc(CNc2ncncc2-c2ccc(N(C)C)cc2)cn1 | ? | 3% | -9% | -29%
Cc1nnc2n(C3CCCCC3)c(=O)c3c4c(sc3n12)COC(C)(C)C4 | . | . | -6% | .
CN(C)c1ncc2nc(CCc3ccccc3)c(=O)n(CCC#N)c2n1 | -11% | 4µM* | -5% | -11%
O[C@]1(c2ccccc2)c2ccccc2NC2=NCCN21 | -8%[11.4 µM] | 4%[7.6 µM] | -1%[11.4 µM] | 8%[11.5 µM]
Cc1cc(=O)oc2c1ccc1oc(/C(=N/O)c3ccccc3)c(C)c12 | 7.9µM* | ? | ? | -18%
COc1cc(C2C3=C(Nc4ncnn42)c2ccccc2CC3)cc(OC)c1OC (configuration not stated) | -6% | 0.5µM* | -4% | 13%
Cc1ccccc1Nc1nnc(SCC(=O)NC(=O)NCc2ccco2)s1 | 16µM* | -19% | -12% | ?
Fc1ccc(OCc2nc(-c3ccc(Br)o3)no2)c(F)c1 | 7.9µM* | -3% | -20% | -6%
Cc1cccc(N2CSC3=C(C#N)C(c4ccc(C)o4)CC(=O)N3C2)c1 (configuration not stated) | 1.6µM* | ? | ? | -21%
COc1ccccc1OCc1nnc(SCC(=O)c2cc(Cl)ccc2OC)o1 | 5% | 0% | 2% | 32µM*
Cc1nc(SCn2nnc3ccccc3c2=O)nc(C)c1C | 0% | 13µM* | 13% | -14%
COc1cc(C(=O)N2CCN(c3cc(Cl)ccc3Cl)CC2)cc(OC)c1OC | 6% | 2.5µM* | . | .
CS(=O)(=O)Nc1ccc(Nc2c3ccccc3nc3ccccc23)cc1 | 1%[11.4 µM] | 17%[7.6 µM] | ? | -6%[11.5 µM]
COc1ncc2nc(-c3cccs3)c(=O)n(CCC#N)c2n1 | 2% | 7.9µM* | -5% | -23%
CC(=O)N[C@@H]1CONC1=O | 2%[11.4 µM] | -9%[7.6 µM] | -5%[11.4 µM] | 18%[11.5 µM]
CC(=O)Nc1cc(-c2nn(C)c(=O)c3ccccc23)ccc1N1CCCCC1 | . | . | -3% | .
CCN(CC)c1ccc(-c2nn3c(-c4n[nH]c5c4CCC5)nnc3s2)cc1 | -27% | ? | 18% | ?

Screening data as filed in PubChem.
